# JMJD2A Tudor inh = inhibitors of human JMJD2A Tudor domain. O75164. AlphaScreen JMJD2A-Tudor / H3K4me3 peptide binding. Potency, µM (doses to about 114 µM), for inactives: at the top dose activity change, negative = inhibition, hits mostly inhibitors. 390,000 tested, 4.4% active. AID 504339; note: % is set by controls: 0 for no effect and ±100 for the full control effect; nearly all actives have a fitted effect of over 50% in size
# HP1b chromo inh = inhibitors of HP1-beta chromodomain binding to methylated histone tails | AID 540317 | AlphaScreen HP1-beta / biotin-H3K9me3 peptide binding | P83916 | Potency, µM (top dose mostly 114 µM), without a hit: at the top dose activity change, negative = inhibition, hits mostly inhibitors | 390,000 tested, 0.56% active; note: nearly all actives have a fitted effect of over 70% in size
#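 HP1-beta protein (50 nM final) preincubated 30 min at room temperature with biotinylated H3(1-18)K9me3 peptide (50 nM) in PBS pH 7.4, 0.01% Tween-20, then compound added for 30 min. AlphaScreen streptavidin donor/nickel chelate acceptor beads (10 ug/mL final), 30 min dark, luminescence read.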
# BAZ2B block = inhibitors of human BAZ2B bromodomain. 360,000 tested, 4.4% active. Q9UIF8. Potency, µM (top dose mostly 114 µM), for the others: at the highest dose activity change, negative = inhibition, actives largely listed as inhibitors. AlphaScreen BAZ2B-H3K14Ac peptide displacement. AID 504333; note: % is set by controls: 0 for no effect and ±100 for the full control effect; nearly all actives have a fitted effect of over 60% in size
# Target sequence (Q9UIF8 whole entry, looked up): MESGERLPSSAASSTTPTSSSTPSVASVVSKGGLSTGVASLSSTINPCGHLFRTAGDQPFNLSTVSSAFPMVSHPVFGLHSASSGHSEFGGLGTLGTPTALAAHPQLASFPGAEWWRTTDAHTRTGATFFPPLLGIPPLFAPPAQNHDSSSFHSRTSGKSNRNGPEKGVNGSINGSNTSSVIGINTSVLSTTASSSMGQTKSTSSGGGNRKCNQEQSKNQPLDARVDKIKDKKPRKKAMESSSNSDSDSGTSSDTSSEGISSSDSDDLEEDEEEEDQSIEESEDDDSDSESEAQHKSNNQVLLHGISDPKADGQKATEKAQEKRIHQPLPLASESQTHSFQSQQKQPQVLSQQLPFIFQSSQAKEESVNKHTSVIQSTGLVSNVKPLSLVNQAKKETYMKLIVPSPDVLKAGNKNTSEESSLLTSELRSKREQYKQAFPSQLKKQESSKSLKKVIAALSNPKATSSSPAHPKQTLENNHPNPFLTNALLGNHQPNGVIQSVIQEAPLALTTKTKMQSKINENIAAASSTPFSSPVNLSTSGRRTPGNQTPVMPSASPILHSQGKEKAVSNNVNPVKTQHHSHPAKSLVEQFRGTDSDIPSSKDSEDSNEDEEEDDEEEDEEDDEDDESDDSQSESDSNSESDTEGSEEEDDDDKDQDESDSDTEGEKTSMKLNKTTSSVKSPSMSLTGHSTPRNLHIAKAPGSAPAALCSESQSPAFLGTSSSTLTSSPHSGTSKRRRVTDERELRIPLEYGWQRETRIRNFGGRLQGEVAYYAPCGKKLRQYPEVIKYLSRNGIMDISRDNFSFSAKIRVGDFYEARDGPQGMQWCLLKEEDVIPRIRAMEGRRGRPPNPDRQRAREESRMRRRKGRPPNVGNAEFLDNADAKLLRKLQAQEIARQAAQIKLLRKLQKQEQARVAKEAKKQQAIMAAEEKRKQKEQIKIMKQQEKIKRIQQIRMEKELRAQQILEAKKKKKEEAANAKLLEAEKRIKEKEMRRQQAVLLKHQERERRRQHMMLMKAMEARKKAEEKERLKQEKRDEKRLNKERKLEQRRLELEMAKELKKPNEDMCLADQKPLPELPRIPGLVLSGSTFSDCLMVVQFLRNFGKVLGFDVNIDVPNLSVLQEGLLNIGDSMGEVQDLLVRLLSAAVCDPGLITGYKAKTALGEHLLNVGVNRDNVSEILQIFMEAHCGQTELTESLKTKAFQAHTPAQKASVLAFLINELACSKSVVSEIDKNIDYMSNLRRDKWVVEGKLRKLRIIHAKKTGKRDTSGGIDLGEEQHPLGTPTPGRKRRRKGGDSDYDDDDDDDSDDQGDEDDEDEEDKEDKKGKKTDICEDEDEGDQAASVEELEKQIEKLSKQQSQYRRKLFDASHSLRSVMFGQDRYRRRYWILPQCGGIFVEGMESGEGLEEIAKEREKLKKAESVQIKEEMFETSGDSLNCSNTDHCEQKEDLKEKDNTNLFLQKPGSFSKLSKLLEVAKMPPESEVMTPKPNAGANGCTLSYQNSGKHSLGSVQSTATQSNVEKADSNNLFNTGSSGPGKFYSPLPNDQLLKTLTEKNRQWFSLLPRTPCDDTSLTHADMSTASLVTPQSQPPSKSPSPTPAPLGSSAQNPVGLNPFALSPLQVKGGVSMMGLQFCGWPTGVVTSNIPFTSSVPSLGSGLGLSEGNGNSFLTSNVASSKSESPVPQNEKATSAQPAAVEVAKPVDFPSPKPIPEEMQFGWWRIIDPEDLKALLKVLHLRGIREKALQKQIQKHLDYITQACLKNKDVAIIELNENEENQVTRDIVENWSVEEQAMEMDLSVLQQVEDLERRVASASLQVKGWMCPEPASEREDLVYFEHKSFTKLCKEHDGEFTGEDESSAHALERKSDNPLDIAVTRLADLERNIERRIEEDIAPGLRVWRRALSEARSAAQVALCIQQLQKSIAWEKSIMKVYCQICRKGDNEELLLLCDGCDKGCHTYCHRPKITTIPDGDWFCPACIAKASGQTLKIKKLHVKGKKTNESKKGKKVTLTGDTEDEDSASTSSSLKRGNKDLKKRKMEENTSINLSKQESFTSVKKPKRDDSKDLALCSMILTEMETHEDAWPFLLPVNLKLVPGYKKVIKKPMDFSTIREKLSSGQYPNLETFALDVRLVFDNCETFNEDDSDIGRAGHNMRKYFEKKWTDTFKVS
#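 AlphaScreen displacement of biotin-H3(5-23)K14Ac peptide (50 nM final) from BAZ2B (50 nM final) in PBS pH 7.4, 0.01% Tween-20; complex preformed 30 min RT, then compounds (top 110 uM) 30 min RT, beads 20 min dark.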
# GLS inhibitor = inhibitors of human glutaminase (GLS); O94925; GLS enzymatic activity, qHTS titration; Potency, µM (highest dose often 45.5 µM), for inactives: at the highest dose activity change, negative = inhibition, most hits filed as inhibitors; 410,000 tested, 0.21% active; note: % is set by controls: 0 for no effect and ±100 for the full control effect
#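 Read-out is an Amplex red fluorescence increase coupled through glutamate oxidase and HRP, measured before and after 30 min room-temperature incubation. hKGA is in 45 mM KH2PO4 (pH 8.2) with 0.02% Tween-20; glutamine added as 1mM solution.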
# G9a block = blocks human histone lysine methyltransferase G9a | Q96KQ7 | Potency, µM (top dose mostly 102 µM), without a hit: at the top dose activity, negative = inhibition, most hits filed as inhibitors | G9a H3K9 monomethylation, AlphaScreen, 2 h | AID 504332 | 350,000 tested, 8.8% active; note: % is set by controls: 0 for no effect and ±100 for the full control effect; nearly all actives have a fitted effect of over 75% in size
#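 Signal arises when biotinylated H3K9 peptide, once monomethylated, bridges streptavidin donor and antibody-captured acceptor beads. Enzyme at 20 nM was preincubated 15 min with test compounds; peptide 500 nM and SAM 20 uM then reacted for 2 h.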
# Starred values were filed as active, the others as inactive; u = inconclusive; x = not tested or not shown; [ ] = remark or other dose. Compounds with a hit are over-represented: about 10% of the library has one in this group of screens. Calls come from the whole dose curve; as a rule, active = well fitted curve in the direction sought with a large enough effect; inconclusive = small, poorly fitted or top-dose-only effect, or another doubt; inactive = no such curve, though single readings can be large; an effect the other way counts as inactive or inconclusive. Potency is the fitted concentration of half-maximal effect.
SMILES,JMJD2A Tudor inh,HP1b chromo inh,BAZ2B block,GLS inhibitor,G9a block
Cc1cc(C)cc(C(=O)N2CC(=O)Nc3ccc(C)cc3C2c2ccccc2)c1 (stereo not drawn),-35.3%,-1.0%,-21.6%,8.8%,1.9%[59 µM]
COC(=O)[C@@]1(Cc2ccc(OC)cc2)[C@H]2c3cc(C(=O)N4CCCC4)n(Cc4ccccc4)c3C[C@H]2CN1C(=O)c1ccccc1,x,x,x,-2.2%,x
COc1ccc(NC(=S)Nc2ccccc2OC)c(OC)c1,u,u,-10.4%,36.9%,-15.6%[59 µM]
Cc1ccc(-c2csc(N3CCC[C@@H]3C(=O)NCCn3c(C(F)(F)F)nc4ccccc43)n2)cc1,u,-14.1%,u,4.4%,u
Cc1ccc([N+](=O)[O-])cc1N=C(c1cccc([N+](=O)[O-])c1)N1CCOCC1,-16.8%[11.4 µM],-11.1%,-9.3%,-16.5%,3.9%[0.0925 µM]
O=C(Nc1ccc(N2CCCC2)cc1)c1cc(Br)ccc1Cl,u,5.1%,-34.3%,8.9%,8.91µM*
N#Cc1ccc(COC(=O)c2cc(=O)c3ccccc3o2)cc1,-15.8%,17.2%,-8.9%,0.4%,-0.7%
CCc1ccc2[nH]c(=O)c(C(c3nnnn3Cc3ccco3)N3CCC(C)CC3)cc2c1 (stereo not drawn),-34.2%,9.9%,5.2%,-1.6%,56.2µM*
COc1cccc(-c2nc(SCC(=O)Nc3ccc4c(c3)OCCO4)c(-c3ccccc3)[nH]2)c1,u,17.1%,-33.3%,-18.5%,u
CCOc1cc(C2C(C(=O)OC)=C(C)NC3=C2C(=O)c2ccccc23)ccc1OC (stereo not drawn),-31.7%,u,-34.5%,3.9%,u
CCC1CCCCN1Cc1ccc(OC)c(C)c1 (stereo not drawn),7.08µM*,u,56.2µM*,3.0%,50.1µM*
COc1ccc(CN2CCN(C(=O)CC(C)C)CC2)cc1Br,79.4µM*,27.3%,u,0.9%,10µM*
CCn1cc(C(=O)O)c(=O)c2cc(S(=O)(=O)N3CCCCCC3)ccc21,-1.5%,41.4%,70.8µM*,-10.1%,x
CCCCOc1ccc(C(=O)NCC(=O)N2CC(C)OC(C)C2)cc1 (stereo not drawn),-2.1%,35.9%,1.0%,-4.9%,6.4%
Nn1cc(-c2ccccc2)nc1SCC(=O)N1CCN(S(=O)(=O)c2ccccc2)CC1,-21.2%,8.9%,u,-0.4%,25.1µM*
CCCn1cc2c(c1-c1ccc(C)cc1)c(=O)n(C)c(=O)n2C,-22.2%,22.0%,u,-1.3%,x
COc1ccccc1OCC(=O)NCC1CCCN(Cc2cnn(C(C)C)c2)C1 (stereo not drawn),-18.4%,4.6%,2.3%,2.3%,x
COc1ccc(C(=O)OCC(=O)c2ccc(S(=O)(=O)N3CCCCC3)cc2)c(OC)c1,-10.3%,41.4%,10.1%,-9.3%,u
CC(=O)Oc1ccc2c(=O)c(Oc3ccccc3)coc2c1OC(C)=O,u,-12.2%,50.1µM*,25.8%,8.91µM*
COc1cc(/C=C2\N=C(C)OC2=O)cc(Cl)c1OC(C)=O,-1.1%,11.0%,0.9%,31.8%,39.8µM*
COC(=O)[C@@]1(Cc2ccc(OC)cc2)[C@H]2c3cc(C(=O)N4CCCC4)n(CCc4c[nH]c5ccc(O)cc45)c3C[C@H]2CN1C(=O)c1ccccc1,x,x,u,x,50.1µM*
COc1ccccc1/C=N\Nc1ccccc1[N+](=O)[O-],8.91µM*,12.6µM*,3.16µM*,-2.3%,7.94µM*
O=C1CCCN1CCCNc1nc(NCc2cccs2)nc2ccsc12,x,x,x,7.4%,x
Cc1ccc(S(=O)(=O)N2CN(Cc3ccco3)c3nc4ccccc4nc32)cc1C,-22.3%,15.3%,-24.1%,2.8%,31.6µM*
Cc1c(C(=O)C(=O)NCCCn2ccnc2)c2ccccc2n1C,3.1%,26.4%,-5.1%,0.5%,6.9%
SMILES,JMJD2A Tudor inh,HP1b chromo inh,BAZ2B block,GLS inhibitor,G9a block
CCOC(=O)c1cnn(-c2cccc(F)c2)c1C1CCNCC1,-7.7%,24.5%,x,0.5%,-49.9%[59 µM]
O=[S+]([O-])(c1ccc2c(c1)OCCO2)N1CCN([S+](=O)([O-])c2c(O)cc(F)cc2F)CC1,-11.0%,x,x,x,x
CCOC(=O)C1CCN(Cc2coc3c(Cl)cc(Cl)cc3c2=O)CC1,20µM*,-7.2%,u,2.8%,11.2µM*
O=C(CN1c2cccc3cccc(c23)S1(=O)=O)Nc1ccccc1,-7.1%,20.7%,x,1.6%,11.8%
O=C(/C=C/c1ccco1)c1cccnc1,u,0.1%,-33.2%,u,39.8µM*
CN(C)S(=O)(=O)c1cccc(NC(=O)COC(=O)/C=C/c2ccc(Br)o2)c1,-14.0%[11.4 µM],u,-33.3%,-0.5%,44.7µM*
Cc1cccc(C)c1NC(=O)C1(N(Cc2ccco2)C(=O)CC2NC(=O)NC2=O)CCCCC1 (stereo not drawn),-6.1%,51.9%,4.3%,11.7%,-3.4%[12.7 µM]
O=C(Cn1cc(COc2c(F)c(F)cc(F)c2F)nn1)c1ccc(O)cc1,39.8µM*,64.1%,x,3.2%,x
Nc1cc2c3ccccc3ccc2c2ccccc12,-24.0%,-9.9%,x,9.3%,x
O=C(Nc1ccc(Br)cc1)c1cccnc1N1CCCCC1,32.5%,68.6%,6.2%,-2.1%,u
Cc1ccsc1/C=N/n1c(-c2ccccc2)n[nH]c1=S,28.2µM*,11.1%,2.8%,7.3%,1.78µM*
COc1ccc(-n2nc(C(=O)NCC(=O)NCCc3ccc(OC)c(OC)c3)c3ccccc3c2=O)cc1Cl,-20.7%,3.2%,0.8%,12.1%,21.4%
Cc1nn(C)c2ncc(C(=O)c3ccccc3O)cc12,-12.4%,-1.1%,2.5%,8.0%,u
C[C@H](NC(=O)OC(C)(C)C)C(=O)N/N=C/c1cccc2nccnc12,2.2%,37.4%,u,23.5%,u
Nc1ncnc(Oc2cccc3cccnc23)c1[N+](=O)[O-],-0.7%,31.4%,44.7µM*,0.9%,u
COc1ccc(NC(=O)C2C3C=CC(O3)C2C(=O)O)cc1 (stereo not drawn),-18.5%,24.8%,-0.7%,10.9%,39.8µM*
CC(=O)Nc1ccc(S(=O)(=O)N(Cc2ccccc2)Cc2ccccc2)cc1,-18.3%,28.1%,-8.1%,3.4%,-1.6%[59 µM]
COc1cccc(C(=O)NCCS(=O)(=O)NCc2cccs2)c1,-2.1%,8.6%,-6.4%,1.1%,35.5µM*
Cc1ccc(/C=N/Nc2ccc(C(=O)O)cc2)o1,-10.2%,26.5%,-12.6%,0.1%,-32.0%
COc1ccc(-n2c(Cc3cc(=O)[nH]c(=O)[nH]3)nnc2SCc2ccccc2)cc1,-11.0%,59.8%,11.2%,-2.0%,u
COc1ccc2sc(SCCCS(=O)(=O)O)[n+](CCCS(=O)(=O)[O-])c2c1,15.8µM*,27.3%,56.2µM*,15.0%,u
CC(=O)N1CCc2cc(C(=O)CN3CCCN(Cc4ccc(F)cc4)C3)ccc21,x,x,1.0%,x,44.7µM*
COc1ccc(NC(=O)c2ccco2)cc1N,-33.1%,11.7%,u,u,u
CC1CN(S(=O)(=O)c2cccc(C(=O)N(Cc3nnc(-c4ccccc4Cl)o3)C3CC3)c2)CC(C)O1 (stereo not drawn),-5.4%,35.5%,-22.8%,-1.9%,-6.2%[0.501 µM]
